Records with an inconclusive call do not appear. Activity calls are given as the source filed them. Calls follow the shape of the full dose curve.
Potency is read from the fitted curve at half-maximal effect.

The nature of the test: Primary qHTS to identify inhibitors of SARS-CoV-2 cell entry (AID 1645846). Also: nearly all actives have a fitted effect of over 45% in size. The following applies: SARS-CoV-2 pseudovirus cell entry assay, luminescence; activity change, negative = inhibition: at 57.1 µM (top of the series) unless noted. From the text: Assay Provider: Wei Zheng, Ph.D.
National Center for Advancing Translational Sciences, National Institute of Health, Rockville, MD.
SARS-CoV-2 spike protein, within the viral envelope, mediates viral attachment and infection of host cells. The SARS-CoV-2 spike protein specifically binds to the host receptor ACE2 (Angiotensin-converting enzyme 2). This interaction promotes endocytosis of the viral particle, additional events lead to viral-host cell membrane fusion and release of the viral contents, allowing viral replication.
While SARS-CoV-2 requires BSL-3 facilities for live virus work, pseudotyped partices (PP) that incorporate SARS-CoV-2 spike proteins without replication elements could facilitate studies on viral entry mechanisms in a BSL-2 setting. This PP cell entry assay could also enable screening of small molecule compound libraries in BSL-2 setting to identify inhibitors of SARS-CoV-2 cell entry.
PROTOCOL TABLE (format as described by Inglese J, Shamu CE and Guy RK. 2007)
SEQUENCE No. (e.g., 1, 2, 3, etc.); […] (e.g., Cells, Incubation, Reagent, etc.); VALUE and DESCRIPTION.
1. Cells. Seed 1500 HEK293-ACE2 cells (Expi293F with stable expression of human ACE2) in 2 uL/well media (DMEM, 10% FBS, 1x L-glutamine, 1x Pen/Strep, 1 ug/ml puromycin) in white 1536-well assay plates (Greiner #782073).
2. Incubation. Incubate at 37C with 5% CO2 overnight (~16 h).
3. Compounds. Dispense 23 nL/well compounds in DMSO via pin transfer.
4. Incubation. Incubate for 1 hr at 37C 5% CO2.
5. Reagent. Dispense 2 uL/well of SARS-CoV-2-S pseudotyped particles. [a] PPs are produced with murine leukemia virus pseudotyping. [b] SARS-CoV-2-S is Wuhan-Hu-1 sequence (BEI #NR-52420) with C-terminal 19 amino acid truncation.
6. Centrifuge. […]
7. Incubation. Incubate at for 48 hr at 37C 5% CO2
8. Centrifuge. Remove supernatant with gentle centrifugation using a Blue Washer (BlueCat Bio).
9. Reagent. Dispense 4 uL/well of Bright-Glo Luciferase detection reagent (Promega #E2620).
10. Incubation. Incubate for 5 min at room temperature.
11. Detection. Read luminescence signal (Viewlux plate reader, PerkinElmer). Data was normalized with wells containing SARS-CoV-2-S PP as 100%, and wells containing bald PP (no fusion protein) as 0%.
In general terms: Quantitative high-throughput screening tests each substance at several concentrations.
Turning to `CCC(CC)[C@H](NC(C)=O)[C@@H]1[C@H](O)[C@@H](C(=O)O)C[C@H]1N=C(N)N`, the activity change, negative = inhibition is -12.4% [at 0.702 µM].

On to `COC(=O)/C=C/C(=O)OC`, for which the activity change, negative = inhibition was -4.67%.

In the case of `CN(Cc1ccc(/C=C/C(=O)NO)cc1)CC12CC3CC(CC(C3)C1)C2`, the Potency is 5.01 µM (active).

In the case of `CCNC(=O)CCC/C=C\C[C@@H]1[C@@H](/C=C/[C@@H](O)CCc2ccccc2)[C@H](O)C[C@@H]1O`, the activity change, negative = inhibition is -19.7%.

In the case of `O=C1OC(COc2ccccc2[N+](=O)[O-])CC1Cc1ccccc1` (stereo not given), the activity change, negative = inhibition is -2.39%.

Turning to `COC(=O)[C@H]1[C@H]2C[C@@H]3c4[nH]c5cc(OC)ccc5c4CCN3C[C@H]2C[C@@H](OC(=O)/C=C/c2cc(OC)c(OC)c(OC)c2)[C@@H]1OC`, the activity change, negative = inhibition is -22.2% [at 19 µM].

`COc1ccc(-c2c(Cl)ncn2-c2ccc(S(N)(=O)=O)cc2)cc1F`: the activity change, negative = inhibition was -27%.

Turning to `COc1cc2[nH]c(C)c(CCN3CCN(c4ccccc4)CC3)c2cc1OC`, the activity change, negative = inhibition was -39.8%.

Turning to `C/C(=C\c1csc(C)n1)[C@@H]1C[C@@H]2O[C@]2(C)CCC[C@H](C)[C@H](O)[C@@H](C)C(=O)C(C)(C)[C@@H](O)CC(=O)N1`, the Potency is 2.82 µM (active).

As for `CCCCCCCCCC(=O)OCCN1CCN(CC/C=C2/c3ccccc3Sc3ccc(Cl)cc32)CC1`, the activity change, negative = inhibition was -15%.

On to `C[C@H]1C[C@@H](n2c(Nc3ccc(OC(F)(F)F)cc3)nc3cc(CCC(=O)O)ccc32)CC(C)(C)C1`, for which the activity change, negative = inhibition was 2.52%.

On to `CCN1CCN(Cc2ccc(NC(=O)c3ccc(C)c(/C=C/c4cnc5[nH]ccc5c4OC)c3)cc2C(F)(F)F)CC1`, for which the Potency was 10 µM (active).

Regarding `NC1CCCN(c2c(/C=C3\SC(=O)NC3=O)cccc2-c2ccccc2)C1` (stereo not given), the activity change, negative = inhibition is -5.59%.

For `CCCCC/C=C\C/C=C\C/C=C\CCCCC(=O)O`, the activity change, negative = inhibition was -13.4% [at 114 µM].

Consider `CC1(C)CC[C@]2(C(=O)O)CC[C@]3(C)C(=CC[C@@H]4[C@@]5(C)C[C@@H](O)[C@H](O)C(C)(C)[C@@H]5CC[C@]43C)[C@@H]2C1`, for which the result was inactive.

Turning to `CNCC(O)c1ccc(OC(=O)C(C)(C)C)c(OC(=O)C(C)(C)C)c1` (stereo not given), the activity change, negative = inhibition is -25.4%.

Regarding `CN1CCN(c2ccc(C(=O)Nc3n[nH]c4ccc(Cc5cc(F)cc(F)c5)cc34)c(NC3CCOCC3)c2)CC1`, the Potency is 28.2 µM (active).

With `O=C1CSC2(CCN(CCCN3c4ccccc4Sc4ccc(Cl)cc43)CC2)N1`, the Potency was 25.1 µM (active).

For the compound `CNCc1ccc(-c2cc(-c3nc(-c4ccc(S(=O)(=O)C(C)C)cc4)cnc3N)on2)cc1`, the activity change, negative = inhibition was -25.7%.

`O=C(O)C(O)C(O)C(=O)O` (stereo not given): the activity change, negative = inhibition is -16.3%.

On to `CC1=NN(c2ccc(C(=O)O)cc2)C(=O)/C1=C/c1ccc(-c2cc(C)c(C)cc2[N+](=O)[O-])o1`, for which the outcome was inactive.

Turning to `CCC[C@@H]1CC(=O)N([C@@H](CC)C(N)=O)C1`, the activity change, negative = inhibition was -22.5%.

With `CC=CC1=C(C(=O)O)N2C(=O)[C@@H](NC(=O)[C@H](N)c3ccc(O)cc3)[C@H]2SC1`, the “outcome” value is “inactive [at 27.1 µM]”.

Consider `CC(=O)OCC1=C(C(=O)O)N2C(=O)[C@@H](NC(=O)[C@H](N)c3ccccc3)[C@H]2SC1`, for which the activity change, negative = inhibition was -7.18%.

For `CNCc1ccc(C)c(NC(=O)c2ccc(Nc3nc(-c4ccccc4)c4ccccc4n3)cc2)c1`, the Potency is 14.1 µM (active).

In the case of `O=C1OC2(CCC(C(=O)Nc3ccn(-c4ccccc4F)n3)CC2)c2cnccc21` (stereo not given), the compound was classed as inactive.

In the case of `CC(C)(CO)n1cc(C(=O)c2cncc(NC(=O)Cc3ccc(Cl)cn3)c2)c2cnc(N)nc21`, the compound was classed as inactive.

As to `O=C(CCCCCCNC(=O)c1cnc(N(c2ccccc2)c2ccccc2Cl)nc1)NO`, the activity change, negative = inhibition was found to be 2.82%.

Regarding `CCCCCCCCN=C(N)NC(N)=NCc1ccc(Cl)c(Cl)c1`, the activity change, negative = inhibition was -3.64%.

`CCCCCCCCCCCCCC(=O)OCC(COP(=O)([O-])OCC[N+](C)(C)C)OC(=O)CCCCCCCCCCCCC` (stereo not given): the activity change, negative = inhibition was -12.7%.

In the case of `OB1OCc2cc(F)ccc21`, the activity change, negative = inhibition was -25.6%.

Regarding `O=C1NC(=O)[C@@H](c2cn3c4c(cccc24)CCC3)[C@@H]1c1c[nH]c2ccccc12`, the activity change, negative = inhibition was -73.3%.

In the case of `O=C(O)CNC(=O)c1nc(Cl)c2ccccc2c1O`, the activity change, negative = inhibition was -5.6%.

Regarding `O=C(O)CCNc1cc(N2CCc3ccccc3CC2)nc(-c2cccnc2)n1`, the outcome was inactive.

In the case of `ClCC1CO1` (stereo not given) (tested in a mixture with another compound), the activity change, negative = inhibition was -15.1%.

As to `O=C(NOCC(O)CO)c1ccc(F)c(F)c1Nc1ccc(I)cc1F` (stereo not given), the activity change, negative = inhibition is -21.5%.

With `O=C(O)c1cc2ccccc2c(Cc2c(O)c(C(=O)O)cc3ccccc23)c1O`, the compound was called inactive.

As for `C[C@H]1C[C@@H]2[C@H]([C@@H](O)C[C@@]3(C)[C@H]2CC[C@]3(O)C(=O)COC(=O)CCC(=O)O)[C@@]2(C)C=CC(=O)C=C12`, the activity change, negative = inhibition was -18.6%.

In the case of `CCN(CC)CCOc1ccc2nc(N(C)C)sc2c1`, the activity change, negative = inhibition is -8.36% [at 114 µM].

For the compound `Cc1nc(-c2cccnc2)sc1C(=O)Nc1ccccc1-c1cn2c(CN3CCOCC3)csc2n1`, the result was inactive.

The record behind these values is PubChem BioAssay (NCATS).
